From PubChem BioAssay (NCI)
This is part of a sample that, as a whole, favours compounds with a hit. Of some 83,000 tested, about 20% had one in any assay.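 For each line, cells grew in 96-well plates with the test compound present at a single concentration for 48 hours.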 Active and inactive are the calls of the source. Rule for the calls: active = growth percent below 10; inactive = the rest.

How the values were obtained:
Experiment in all cases: NCI-60 one-dose screen, 48 h (100 = growth as untreated, 0 = no growth, -100 = all killed)
Conditions in all cases: 10 µM unless noted
DU-145 prostate = test system: DU-145 prostate
K-562 leukemia = test system: K-562 leukemia
MALME-3M melanoma = test system: MALME-3M melanoma
MDA-MB-231 breast = test system: MDA-MB-231 breast
RXF 393 renal = test system: RXF 393 renal
SF-268 CNS = test system: SF-268 CNS
SF-295 CNS = test system: SF-295 CNS
SF-539 CNS = test system: SF-539 CNS
UACC-257 melanoma = test system: UACC-257 melanoma
M14 melanoma = test system: M14 melanoma
HCT-15 colon = test system: HCT-15 colon
HT29 colon = test system: HT29 colon
SNB-75 CNS = test system: SNB-75 CNS
SNB-19 CNS = test system: SNB-19 CNS
U251 CNS = test system: U251 CNS
PC-3 prostate = test system: PC-3 prostate
SK-MEL-5 melanoma = test system: SK-MEL-5 melanoma
LOX IMVI melanoma = test system: LOX IMVI melanoma
SK-MEL-28 melanoma = test system: SK-MEL-28 melanoma
UACC-62 melanoma = test system: UACC-62 melanoma

Measured: growth

O=S(=O)(NCCNc1nccc(-c2c(-c3ccc(F)c(O)c3)nc3occn23)n1)c1ccc(Cl)cc1
inactive: DU-145 prostate 90.9% | K-562 leukemia 73.8% | MDA-MB-231 breast 60% | RXF 393 renal 57.5% | SF-268 CNS 80.5% | SF-295 CNS 97.4% | SF-539 CNS 102% | UACC-257 melanoma 41.6% | M14 melanoma 26.6% | HCT-15 colon 98.9% | HT29 colon 92.3% | SNB-75 CNS 85.2% | SNB-19 CNS 101% | U251 CNS 93.9% | PC-3 prostate 79.8% | SK-MEL-5 melanoma 60.9% | LOX IMVI melanoma 45.5% | SK-MEL-28 melanoma 40.1%
active: MALME-3M melanoma 2.05%

O=c1c2cccc3c(N4CCCC4)ccc(c32)c2nc3ccccc3n12
inactive: DU-145 prostate 78.1% | K-562 leukemia 76% | MALME-3M melanoma 70.4% | MDA-MB-231 breast 77.1% | RXF 393 renal 103% | SF-268 CNS 92% | SF-295 CNS 59.8% | SF-539 CNS 91.3% | UACC-257 melanoma 91.8% | M14 melanoma 91.5% | HCT-15 colon 78.6% | HT29 colon 77.8% | SNB-75 CNS 73% | SNB-19 CNS 76% | U251 CNS 64.7% | PC-3 prostate 67.9% | SK-MEL-5 melanoma 64.5% | UACC-62 melanoma 62.6% | LOX IMVI melanoma 51.7% | SK-MEL-28 melanoma 90.9%

N#Cc1nc(-c2ccc(F)cc2)oc1S(=O)(=O)N1CCCCC1
active: K-562 leukemia 7.64% | HCT-15 colon -22.4% | LOX IMVI melanoma 1.69%
inactive: DU-145 prostate 99% | MALME-3M melanoma 42.8% | MDA-MB-231 breast 78.1% | RXF 393 renal 55.4% | SF-268 CNS 106% | SF-295 CNS 104% | SF-539 CNS 72.6% | UACC-257 melanoma 91.2% | M14 melanoma 68.7% | HT29 colon 32.3% | SNB-75 CNS 92% | SNB-19 CNS 96.5% | U251 CNS 91.2% | PC-3 prostate 92.1% | SK-MEL-5 melanoma 88.7% | SK-MEL-28 melanoma 102%

CCSc1oc(-c2ccccc2)nc1[P+](c1ccccc1)(c1ccccc1)c1ccccc1
active: K-562 leukemia 7.15% | MALME-3M melanoma -25% | MDA-MB-231 breast -12.8% | RXF 393 renal 0.296% | SF-295 CNS -4.41% | UACC-257 melanoma 7.79% | M14 melanoma 7.57% | HCT-15 colon 6.09% | HT29 colon 1.21% | SNB-75 CNS 2.74% | PC-3 prostate -1.59% | SK-MEL-5 melanoma -91.8% | UACC-62 melanoma -0.29% | LOX IMVI melanoma -84.9%
inactive: DU-145 prostate 11.1% | SF-268 CNS 14.1% | SF-539 CNS 14.6% | SNB-19 CNS 12.4% | U251 CNS 15.2% | SK-MEL-28 melanoma 29.8%

COc1ccc(-c2noc(C(=O)O)c2-c2cc(OC)c(OC)c(OC)c2)cc1
inactive: DU-145 prostate 36.1% | K-562 leukemia 12.6% | MALME-3M melanoma 52.8% | MDA-MB-231 breast 57.1% | RXF 393 renal 21.2% | SF-268 CNS 40.5% | SF-295 CNS 13.5% | UACC-257 melanoma 45.4% | M14 melanoma 11.7% | HCT-15 colon 30.4% | SNB-19 CNS 31.6% | U251 CNS 24.6% | PC-3 prostate 26.3% | SK-MEL-5 melanoma 13% | LOX IMVI melanoma 35.2% | SK-MEL-28 melanoma 65.3%
active: SF-539 CNS 3.15% | HT29 colon 4.82% | SNB-75 CNS -3.43%

CC(C)=CCC[C@](C)(O)[C@H]1CC[C@]2(C)[C@@H]1CC[C@@H]1[C@@]3(C)C/C(=C/c4ccco4)C(=O)C(C)(C)[C@@H]3CC[C@]12C
inactive: DU-145 prostate 113% | K-562 leukemia 99.2% | MALME-3M melanoma 107% | MDA-MB-231 breast 101% | RXF 393 renal 111% | SF-268 CNS 101% | SF-295 CNS 100% | SF-539 CNS 102% | UACC-257 melanoma 109% | M14 melanoma 104% | HCT-15 colon 110% | HT29 colon 111% | SNB-75 CNS 92.7% | SNB-19 CNS 103% | U251 CNS 101% | PC-3 prostate 97.4% | SK-MEL-5 melanoma 102% | UACC-62 melanoma 91.7% | LOX IMVI melanoma 101% | SK-MEL-28 melanoma 102%

CS(=O)(=O)c1ccc(-c2cnn3ccc(-c4cccc(S(=O)(=O)C5CC5)c4)nc23)cc1
inactive: DU-145 prostate 61.7% | K-562 leukemia 78% | MALME-3M melanoma 50.2% | MDA-MB-231 breast 53% | RXF 393 renal 22.2% | SF-268 CNS 45.5% | SF-295 CNS 56.9% | SF-539 CNS 60.8% | UACC-257 melanoma 58.3% | M14 melanoma 64.3% | HCT-15 colon 57% | HT29 colon 34% | SNB-75 CNS 14% | SNB-19 CNS 67.3% | PC-3 prostate 40.3% | SK-MEL-5 melanoma 63.2% | UACC-62 melanoma 53.3% | LOX IMVI melanoma 44.1% | SK-MEL-28 melanoma 69.7%

O=C1/C(=C/c2ccccc2Br)COc2ccc(O)cc21
inactive: DU-145 prostate 69% | K-562 leukemia 11.9% | MALME-3M melanoma 84% | MDA-MB-231 breast 73.9% | RXF 393 renal 101% | SF-268 CNS 86.1% | SF-295 CNS 99.1% | SF-539 CNS 80% | UACC-257 melanoma 99.2% | M14 melanoma 73.3% | HCT-15 colon 40.7% | HT29 colon 48.8% | SNB-75 CNS 89.3% | SNB-19 CNS 75% | U251 CNS 46.1% | PC-3 prostate 60.7% | SK-MEL-5 melanoma 94.6% | LOX IMVI melanoma 18.8% | SK-MEL-28 melanoma 101%

CN1CCN(c2cc(Nc3cc(C4CC4)[nH]n3)nc(Nc3ccc(CC(=O)NCc4cccc(F)c4)cc3)n2)CC1
active: RXF 393 renal -56.5% | SF-539 CNS -22.9% | HT29 colon 8.1% | SNB-75 CNS -56% | LOX IMVI melanoma -28.4%
inactive: DU-145 prostate 41.7% | K-562 leukemia 20.7% | MALME-3M melanoma 34.7% | MDA-MB-231 breast 14.4% | SF-268 CNS 30.2% | SF-295 CNS 49.4% | UACC-257 melanoma 40.9% | M14 melanoma 23.7% | HCT-15 colon 56.5% | SNB-19 CNS 40% | PC-3 prostate 47.4% | SK-MEL-5 melanoma 68.6% | UACC-62 melanoma 32.7% | SK-MEL-28 melanoma 25.8%

Nc1nc(N)c(-c2ccc(Cl)c(Cl)c2)c(CBr)n1
inactive: DU-145 prostate 83.2% | K-562 leukemia 36.8% | MALME-3M melanoma 89% | MDA-MB-231 breast 82.2% | RXF 393 renal 90.6% | SF-268 CNS 94% | SF-295 CNS 55.7% | SF-539 CNS 65.4% | UACC-257 melanoma 68.5% | M14 melanoma 50.5% | HCT-15 colon 43% | HT29 colon 34.2% | SNB-75 CNS 95% | SNB-19 CNS 94% | PC-3 prostate 65.2% | SK-MEL-5 melanoma 62.6% | UACC-62 melanoma 57% | LOX IMVI melanoma 34.9% | SK-MEL-28 melanoma 103%

COc1cc(-c2cncn2-c2ccc(-c3nc4ccc(F)cc4s3)cc2)ccc1F
active: DU-145 prostate -7.18%
inactive: K-562 leukemia 62.8% | MALME-3M melanoma 99.3% | MDA-MB-231 breast 103% | RXF 393 renal 52.5% | SF-268 CNS 81.3% | SF-295 CNS 90% | SF-539 CNS 92.8% | UACC-257 melanoma 79.7% | M14 melanoma 102% | HCT-15 colon 30.5% | HT29 colon 30.8% | SNB-75 CNS 127% | SNB-19 CNS 86.7% | U251 CNS 83% | PC-3 prostate 107% | SK-MEL-5 melanoma 68.7% | LOX IMVI melanoma 86.7% | SK-MEL-28 melanoma 95.9%

C/C(=N\O)c1ccc(Cl)cc1
inactive: DU-145 prostate 121% | K-562 leukemia 100% | MALME-3M melanoma 137% | MDA-MB-231 breast 116% | RXF 393 renal 141% | SF-268 CNS 127% | SF-295 CNS 118% | SF-539 CNS 114% | UACC-257 melanoma 89.5% | M14 melanoma 114% | HCT-15 colon 112% | HT29 colon 108% | SNB-75 CNS 89.6% | SNB-19 CNS 104% | PC-3 prostate 86.3% | SK-MEL-5 melanoma 108% | UACC-62 melanoma 95% | LOX IMVI melanoma 105% | SK-MEL-28 melanoma 122%

NC(=O)C(=O)c1ccccc1NC=O
inactive: DU-145 prostate 106% | K-562 leukemia 92.3% | MALME-3M melanoma 96.8% | MDA-MB-231 breast 97.7% | RXF 393 renal 110% | SF-268 CNS 97.2% | SF-295 CNS 104% | SF-539 CNS 102% | UACC-257 melanoma 98.7% | M14 melanoma 92.7% | HCT-15 colon 105% | HT29 colon 101% | SNB-75 CNS 77.2% | SNB-19 CNS 99.9% | PC-3 prostate 90.1% | SK-MEL-5 melanoma 103% | UACC-62 melanoma 92.1% | LOX IMVI melanoma 93.1% | SK-MEL-28 melanoma 101%

COc1c(B(O)O)cccc1-c1cc(C)c2c(ccc3[nH]ncc32)n1
inactive: DU-145 prostate 80.8% | K-562 leukemia 99.4% | MALME-3M melanoma 179% | MDA-MB-231 breast 22.1% | SF-268 CNS 62.7% | SF-295 CNS 87.8% | SF-539 CNS 25.2% | UACC-257 melanoma 126% | M14 melanoma 131% | HCT-15 colon 95.2% | HT29 colon 88.2% | SNB-19 CNS 91.1% | PC-3 prostate 84.3% | SK-MEL-5 melanoma 88.9% | UACC-62 melanoma 98.8% | LOX IMVI melanoma 56.9% | SK-MEL-28 melanoma 116%
active: RXF 393 renal 7.05% | SNB-75 CNS -29.9%

COc1cc(OC)c(/C=C/C(=O)c2c(OC)cccc2OC)c(OC)c1
inactive: K-562 leukemia 10.5% | MALME-3M melanoma 51.4% | MDA-MB-231 breast 15% | SF-268 CNS 32% | UACC-257 melanoma 43.6% | HCT-15 colon 15.7% | SNB-75 CNS 10.6% | SNB-19 CNS 19.3% | PC-3 prostate 11.6% | SK-MEL-28 melanoma 13.2%
active: DU-145 prostate 6.79% | RXF 393 renal -60.8% | SF-295 CNS 1.38% | SF-539 CNS -11.4% | M14 melanoma -44.3% | HT29 colon 0.507% | SK-MEL-5 melanoma 1.1% | UACC-62 melanoma -20.6% | LOX IMVI melanoma -4.2%

CC1CCc2c(C(=O)Nc3ncc(Cc4cccc([N+](=O)[O-])c4)s3)csc2C1 (configuration not stated)
inactive: DU-145 prostate 18% | K-562 leukemia 23.8% | MALME-3M melanoma 51% | MDA-MB-231 breast 23.6% | SF-268 CNS 43.9% | SF-295 CNS 14.3% | UACC-257 melanoma 52% | HCT-15 colon 26.2% | HT29 colon 14.9% | SNB-19 CNS 31.8% | U251 CNS 26.9% | PC-3 prostate 35.7% | SK-MEL-5 melanoma 21.1% | LOX IMVI melanoma 20% | SK-MEL-28 melanoma 60.7%
active: RXF 393 renal -24.1% | SF-539 CNS -7.87% | M14 melanoma 6.98% | SNB-75 CNS -14.6%
